In experiment [1] the target is Bile acid receptor (Homo sapiens) (UniProt Q96RI1). Put plainly: OT_FXR_FXRSRC1_1440: Odyssey Thera (OT) 24-hour HEK293T Protein-Complementation Assay for Farnesoid X receptor/SRC-1 Co-activator (AID 2283384; active = hit-call score of the fitted dose curve at least 0.9, where 1 is the maximum). A digest of the protocol:
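Cell-based binding reporter: interaction of FXR with SRC-1 brings reporter fragments together, giving a fluorescence signal read 24 h after dosing of HEK293T cells.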

Experiment [2] has as its target Retinoic acid receptor RXR-alpha (Homo sapiens) (UniProt P19793). Nature of the experiment: OT_NURR1_NURR1RXRa_0480: Odyssey Thera (OT) 8-hour HEK293T Protein Complementation Assay for Nurr1/retinoid X receptor (RXR) (AID 2283385; active = hit-call score of the fitted dose curve at least 0.9, where 1 is the maximum). A digest of the protocol: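 Compounds are applied to HEK293T cells carrying Nurr1 and RXRα linked to reporter fragments. After 8 h, fluorescence intensity reports heterodimer formation, with DMSO as baseline.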

In experiment [3] the target is Peroxisome proliferator-activated receptor gamma (Homo sapiens) (UniProt P37231). Nature of the experiment: OT_PPARg_PPARgSRC1_0480: Odyssey Thera (OT) 8-hour Protein-Complementation Assay for Peroxisome Proliferator-activated Receptor Gamma / SRC-1 Co-activator (AID 2283387; active = hit-call score of the fitted dose curve at least 0.9, where 1 is the maximum;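 note: nuclear to cytoplasmic split Venus YFP fluorescence ratio reporting PPARg SRC-1 interaction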). A digest of the protocol:
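Read-out: 488 nm N/C fluorescence ratio from complemented Venus YFP fragments, ≥350 cells per image, gain-of-signal fitted against DMSO baseline. Fusions of PPARg/SRC-1 with IFP1/IFP2 expressed transiently in HEK293T; compounds applied 8 h.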

For experiment [4] the target is unchanged. Nature of the experiment: OT_PPARg_PPARgSRC1_1440: Odyssey Thera (OT) 24-hour Protein-Complementation Assay for Peroxisome Proliferator-activated Receptor Gamma/ SRC-1 Co-activator (AID 2283388; active = hit-call score of the fitted dose curve at least 0.9, where 1 is the maximum;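 note: nuclear to cytoplasmic ratio of reconstituted Venus YFP fluorescence in fixed imaged cells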). A digest of the protocol: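 Readout: nuclear-to-cytoplasmic 488 nm fluorescence ratio, ≥350 cells per image, 8 images per well, after 24 h compound exposure of HEK293T expressing PPARg/SRC-1 split-YFP fusions. Activity fitted in positive direction against DMSO.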

Read-out in experiment [5]: Tumor necrosis factor receptor superfamily member 6 (Homo sapiens) (UniProt P25445)
Nature of the experiment: LTEA_HepaRG_FAS: Life Technologies and Expression Analysis (LTEA) Assay for Fas cell surface death receptor (FAS) using HepaRG (AID 2283447). The conditions noted are these: mRNA level, 48 h; actives raise or lower the signal. A digest of the protocol:
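Differentiated human HepaRG cells, pre-cultured 48 h, were exposed in duplicate for 48 h to 8-point half-log concentrations (top 100 uM, 0.5% DMSO) in serum-free induction medium; FAS mRNA measured by qRT-PCR, normalized to ACTB/GAPDH/POLR2A, bidirectional fit versus DMSO.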

Read-out in experiment [6]: Cyclin D2 (CCND2), CCND2 (gene 894)
Nature of the experiment: LTEA_HepaRG_CCND2: Life Technologies and Expression Analysis (LTEA) Assay for Cyclin D2 (CCND2) using HepaRG (AID 2283449).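 Note: CCND2 transcript measured by TaqMan qRT-PCR and normalised to three housekeeping genes.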 The conditions noted are these: mRNA level, 48 h; actives raise or lower the signal. The gist of the method: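 Differentiated human HepaRG cells were exposed for 48 h in serum-free induction medium to eight half-log concentrations topping at 100 uM (0.5% DMSO vehicle). CCND2 mRNA was quantified by TaqMan qRT-PCR, normalised to ACTB, GAPDH and POLR2A, and fitted bidirectionally against DMSO.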

Read-out in experiment [7]: Cyclin D1 (CCND1), CCND1 (gene 595)
Put plainly: LTEA_HepaRG_CCND1: Life Technologies and Expression Analysis (LTEA) Assay for Cyclin D1 (CCND1) using HepaRG (AID 2283451). The conditions noted are these: mRNA level, 48 h; actives raise or lower the signal. A digest of the protocol: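 qRT-PCR (Fluidigm 96.96 array) read-out of transcript level, housekeeping-normalized (ACTB/GAPDH/POLR2A). HepaRG cells, 48 h chemical exposure, 8-point half-log series from 100 uM, 0.5% DMSO vehicle; gain or loss relative to DMSO baseline.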

Read-out in experiment [8]: catalase (CAT), CAT (gene 847)
Put plainly: LTEA_HepaRG_CAT: Life Technologies and Expression Analysis (LTEA) Assay for catalase (CAT) using HepaRG (AID 2283452). The conditions noted are these: mRNA level, 48 h; actives raise or lower the signal. A digest of the protocol:
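Differentiated HepaRG cells in serum-free induction medium were dosed 48 h in duplicate, eight half-log concentrations from 100 uM in 0.5% DMSO. Transcript measured by TaqMan qRT-PCR, normalised to ACTB/GAPDH/POLR2A, fitted bidirectionally against DMSO.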

Read-out in experiment [9]: flavin-containing dimethylaniline monooxygenases 3 (FMO3), FMO3 (gene 2328)
Nature of the experiment: LTEA_HepaRG_FMO3: Life Technologies and Expression Analysis (LTEA) Assay for flavin-containing dimethylaniline monooxygenases 3 (FMO3) using HepaRG (AID 2283453).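 For AC50: FMO3 transcript by TaqMan qRT-PCR normalized to ACTB GAPDH and POLR2A.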 The conditions noted are these: mRNA level, 48 h; actives raise or lower the signal. The gist of the method: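 HepaRG, 48 h exposure, 8-pt half-log series from 100 uM, 0.5% DMSO vehicle, duplicates; FMO3 transcript by Fluidigm TaqMan qRT-PCR, housekeeping-normalized; gain/loss fit vs DMSO.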

Read-out in experiment [10]: Cytochrome P450 (CYP1A1), CYP1A1 (gene 1543)
Nature of the experiment: LTEA_HepaRG_CYP1A1: Life Technologies and Expression Analysis (LTEA) Assay for Cytochrome P450 (CYP1A1) using HepaRG (AID 2283454). The conditions noted are these: mRNA level, 48 h; actives raise or lower the signal. The gist of the method:
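qRT-PCR read-out: CYP1A1 transcript normalized to three housekeeping genes, fitted bidirectionally against 0.5% DMSO vehicle baseline. Human HepaRG cells, 48 h chemical exposure, 8-point half-log series topping at 100 uM.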

Read-out in experiment [11]: CFLAR gene, CFLAR (gene 8837)
Nature of the experiment: LTEA_HepaRG_CFLAR: Life Technologies and Expression Analysis (LTEA) Assay for CFLAR gene using HepaRG (AID 2283455). The conditions noted are these: mRNA level, 48 h; actives raise or lower the signal. A digest of the protocol:
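HepaRG cells were plated for 48 h, switched to serum-free induction medium, then exposed in duplicate for 48 h to 8 concentrations (top 100 uM, half-log steps, 0.5% DMSO). CFLAR mRNA was measured by qRT-PCR, normalized to ACTB, GAPDH and POLR2A.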

Experiment [12] addresses Retinoic acid receptor RXR-alpha (Homo sapiens) (UniProt P19793). Nature of the experiment: OT_NURR1_NURR1RXRa_1440: Odyssey Thera (OT) 24-hour HEK293T Protein Complementation Assay for Nurr1/retinoid X receptor (RXR) (AID 2283386; active = hit-call score of the fitted dose curve at least 0.9, where 1 is the maximum). A digest of the protocol:
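Measured as fluorescence from a reconstituted split reporter, this 24 h HEK293T complementation assay scores compound-induced gain of Nurr1/RXRα association relative to DMSO.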

Read-out in experiment [13]: Fatty acid synthase (Homo sapiens) (UniProt P49327)
Put plainly: LTEA_HepaRG_FASN: Life Technologies and Expression Analysis (LTEA) Assay for Fatty Acid Synthase (FASN) using HepaRG (AID 2283448). The conditions noted are these: mRNA level, 48 h; actives raise or lower the signal. A digest of the protocol: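 Transcript-level assay: HepaRG liver cells are treated for 48 h across an eight-point range topping at 100 uM, and FASN mRNA, normalized to three housekeeping genes, is compared with DMSO controls in both directions.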

Experiment [14] in a line: CEETOX_H295R_11DCORT: CeeTox H295R High-throughput Steroidogenesis Assay for 11-Deoxycortisol (11DCORT) (AID 2283432).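 For AC50: human adrenal H295R cells prestimulated with 10 µM forskolin for 48 h; 11-deoxycortisol secreted into the medium measured by LC-MS/MS.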 The conditions noted are these: actives raise or lower the signal. The gist of the method: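 H295R cells; 10 uM forskolin prestim 48 h; compound in 0.1% DMSO 48 h; media extracted with MTBE; 11-deoxycortisol by LC-MS/MS, 7-point standard curve; gain/loss vs DMSO baseline; viability by MTT in same wells.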

The nature of experiment [15]: CEETOX_H295R_CORTIC: CeeTox H295R High-throughput Steroidogenesis Assay for Corticosterone (CORTIC) (AID 2283437).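 Note: corticosterone secreted into medium quantified by mass spectrometry.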 The conditions noted are these: actives raise or lower the signal. A digest of the protocol:
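H295R cells were prestimulated 48 h with 10 uM forskolin, then exposed 48 h to test chemical in 0.1% DMSO. Medium corticosterone was MTBE-extracted and quantified by HPLC-MS/MS; bidirectional fit versus DMSO baseline.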

Experiment [16] in a line: CEETOX_H295R_CORTISOL: CeeTox H295R High-throughput Steroidogenesis Assay for Cortisol (AID 2283438).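 Note: cortisol secreted into medium quantified by LC-MS/MS.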 The conditions noted are these: actives raise or lower the signal. A digest of the protocol:
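Human adrenocortical H295R cells (passage ≤10) received test chemicals for 48 h after forskolin priming. Secreted cortisol was measured by LC-MS/MS.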

Experiment [17] is described as follows: CEETOX_H295R_DOC: CeeTox H295R High-throughput Steroidogenesis Assay for DOC (AID 2283439). The conditions noted are these: actives raise or lower the signal. A digest of the protocol:
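Secreted DOC was quantified from H295R media by HPLC-MS/MS after 48 h chemical exposure following 48 h forskolin (10 uM) prestimulation. Values were fitted in both directions relative to DMSO, the negative control and baseline.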

Experiment [18] is described as follows: CEETOX_H295R_PROG: CeeTox H295R High-throughput Steroidogenesis Assay for Progesterone (PROG) (AID 2283442).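 For AC50: human H295R adrenal cells primed with 10 µM forskolin before dosing.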 The conditions noted are these: actives raise or lower the signal. The gist of the method: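 Progesterone read-out: HPLC-MS/MS on MTBE extracts of conditioned medium after 48 h chemical exposure of forskolin-primed (10 uM, 48 h) H295R cells. Gain or loss of signal was fitted relative to DMSO baseline.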

Read-out in experiment [19]: Cyclin Dependent Kinase Inhibitor 1A (CDKN1A), CDKN1A (gene 1026)
Put plainly: LTEA_HepaRG_CDKN1A: Life Technologies and Expression Analysis (LTEA) Assay for Cyclin Dependent Kinase Inhibitor 1A (CDKN1A) using HepaRG (AID 2283450). The conditions noted are these: mRNA level, 48 h; actives raise or lower the signal. The gist of the method: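 HepaRG, 48 h dosing, 8-pt half-log series from 100 uM top, 0.5% DMSO vehicle, duplicates. Readout: TaqMan qRT-PCR of CDKN1A transcript, housekeeping-normalized (ACTB, GAPDH, POLR2A). Up/down curve fit relative to DMSO.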

Experiment [20] is described as follows: CEETOX_H295R_ANDR: CeeTox H295R High-throughput Steroidogenesis Assay for Androstenedione (ANDR) (AID 2283436). The conditions noted are these: actives raise or lower the signal. A digest of the protocol:
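H295R human adrenal cells (passages ≤10) were exposed to test chemicals for 48 h; androstenedione in medium was MTBE-extracted and quantified by HPLC-MS/MS against a 7-point standard curve. Bidirectional fitting used DMSO as baseline.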

The source of these data is PubChem BioAssay (EPA / NIEHS).

Values joined by “and” are separate entries in the source; they are usually repeats but may differ in a detail not shown here. Equal entries are not always repeated. Records with an inconclusive call do not appear. Active and inactive are the calls of the source. Rule for the calls, unless noted: active = hit-call score of the fitted dose curve at least 0.9, where 1 is the maximum; inactive = score below 0.9.

Fatty acid synthase (Homo sapiens), sequence (P49327 whole entry, looked up): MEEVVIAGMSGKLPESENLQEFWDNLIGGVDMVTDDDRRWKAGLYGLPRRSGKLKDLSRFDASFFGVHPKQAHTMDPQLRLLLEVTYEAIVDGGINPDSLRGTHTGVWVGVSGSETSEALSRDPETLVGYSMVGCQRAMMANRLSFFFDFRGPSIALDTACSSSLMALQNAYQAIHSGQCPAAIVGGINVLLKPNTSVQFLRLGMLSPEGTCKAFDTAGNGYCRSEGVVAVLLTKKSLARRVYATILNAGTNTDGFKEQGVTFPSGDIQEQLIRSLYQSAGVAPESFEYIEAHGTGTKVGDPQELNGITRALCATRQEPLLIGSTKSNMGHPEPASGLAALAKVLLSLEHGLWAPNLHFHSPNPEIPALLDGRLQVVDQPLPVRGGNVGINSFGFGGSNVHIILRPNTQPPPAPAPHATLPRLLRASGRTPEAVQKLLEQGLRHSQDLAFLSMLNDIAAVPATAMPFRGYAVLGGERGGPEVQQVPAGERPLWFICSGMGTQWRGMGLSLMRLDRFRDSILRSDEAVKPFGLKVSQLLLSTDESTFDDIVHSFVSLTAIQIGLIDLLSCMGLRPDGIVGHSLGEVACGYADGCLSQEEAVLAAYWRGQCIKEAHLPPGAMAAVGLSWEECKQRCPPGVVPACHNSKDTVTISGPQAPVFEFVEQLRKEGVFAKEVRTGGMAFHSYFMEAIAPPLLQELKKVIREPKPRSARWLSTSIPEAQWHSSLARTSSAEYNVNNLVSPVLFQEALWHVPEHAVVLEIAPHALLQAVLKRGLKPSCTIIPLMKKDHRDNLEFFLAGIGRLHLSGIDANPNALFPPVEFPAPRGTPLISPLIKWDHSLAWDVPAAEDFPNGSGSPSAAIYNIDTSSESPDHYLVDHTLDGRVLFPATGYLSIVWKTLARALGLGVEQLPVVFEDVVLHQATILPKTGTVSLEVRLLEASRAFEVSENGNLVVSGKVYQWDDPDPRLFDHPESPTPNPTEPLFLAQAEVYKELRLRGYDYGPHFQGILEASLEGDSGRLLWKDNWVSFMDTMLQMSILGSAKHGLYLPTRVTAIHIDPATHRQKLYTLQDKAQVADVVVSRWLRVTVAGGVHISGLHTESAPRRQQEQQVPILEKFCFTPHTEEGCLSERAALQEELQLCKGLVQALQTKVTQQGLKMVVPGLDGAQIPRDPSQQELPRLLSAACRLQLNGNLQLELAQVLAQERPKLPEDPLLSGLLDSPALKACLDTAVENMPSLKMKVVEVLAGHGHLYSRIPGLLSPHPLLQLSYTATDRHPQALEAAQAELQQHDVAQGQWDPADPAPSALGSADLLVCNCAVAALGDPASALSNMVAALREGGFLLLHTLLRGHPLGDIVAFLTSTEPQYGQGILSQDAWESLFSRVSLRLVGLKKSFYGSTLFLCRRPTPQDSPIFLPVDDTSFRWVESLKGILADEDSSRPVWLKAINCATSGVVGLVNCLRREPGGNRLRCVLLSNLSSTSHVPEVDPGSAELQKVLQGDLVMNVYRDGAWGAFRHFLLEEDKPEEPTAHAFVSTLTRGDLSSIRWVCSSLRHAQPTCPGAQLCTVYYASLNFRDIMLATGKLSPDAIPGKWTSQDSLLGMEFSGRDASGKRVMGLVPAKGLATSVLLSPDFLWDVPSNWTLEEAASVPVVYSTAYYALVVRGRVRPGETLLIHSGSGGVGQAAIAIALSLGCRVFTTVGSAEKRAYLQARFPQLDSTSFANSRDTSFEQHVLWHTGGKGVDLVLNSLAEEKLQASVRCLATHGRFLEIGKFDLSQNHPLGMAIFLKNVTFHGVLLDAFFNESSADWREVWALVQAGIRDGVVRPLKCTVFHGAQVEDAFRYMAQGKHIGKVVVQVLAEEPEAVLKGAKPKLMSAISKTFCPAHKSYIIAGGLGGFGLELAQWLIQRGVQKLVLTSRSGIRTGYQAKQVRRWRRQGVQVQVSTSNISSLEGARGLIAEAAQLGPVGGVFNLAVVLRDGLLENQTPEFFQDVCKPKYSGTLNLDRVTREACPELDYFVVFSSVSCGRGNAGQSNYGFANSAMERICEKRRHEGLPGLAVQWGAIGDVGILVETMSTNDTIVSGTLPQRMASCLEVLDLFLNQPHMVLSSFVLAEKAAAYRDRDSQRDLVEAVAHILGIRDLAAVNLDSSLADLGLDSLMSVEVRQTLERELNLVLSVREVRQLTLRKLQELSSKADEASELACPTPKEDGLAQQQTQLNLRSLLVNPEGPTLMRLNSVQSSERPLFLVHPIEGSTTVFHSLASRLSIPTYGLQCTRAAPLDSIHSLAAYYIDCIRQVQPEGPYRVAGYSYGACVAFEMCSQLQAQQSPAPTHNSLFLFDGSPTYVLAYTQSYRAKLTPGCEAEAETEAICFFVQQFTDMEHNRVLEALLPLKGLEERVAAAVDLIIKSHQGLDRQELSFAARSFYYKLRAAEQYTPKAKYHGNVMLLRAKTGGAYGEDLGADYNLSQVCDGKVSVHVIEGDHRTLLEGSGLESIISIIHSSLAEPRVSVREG
Bile acid receptor (Homo sapiens), sequence (Q96RI1 whole entry, looked up, the tested form may be a part): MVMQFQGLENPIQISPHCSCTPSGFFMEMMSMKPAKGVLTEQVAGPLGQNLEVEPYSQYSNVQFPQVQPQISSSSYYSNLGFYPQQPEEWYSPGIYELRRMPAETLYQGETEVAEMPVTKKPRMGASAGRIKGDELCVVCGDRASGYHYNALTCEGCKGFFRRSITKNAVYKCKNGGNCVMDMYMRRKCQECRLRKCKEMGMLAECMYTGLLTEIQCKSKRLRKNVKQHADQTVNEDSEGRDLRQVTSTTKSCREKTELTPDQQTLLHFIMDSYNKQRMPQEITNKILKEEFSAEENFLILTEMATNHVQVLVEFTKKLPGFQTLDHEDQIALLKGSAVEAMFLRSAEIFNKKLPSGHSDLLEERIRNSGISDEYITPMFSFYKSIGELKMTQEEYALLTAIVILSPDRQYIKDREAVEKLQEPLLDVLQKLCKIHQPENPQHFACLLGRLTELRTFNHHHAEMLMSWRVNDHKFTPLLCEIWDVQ
Retinoic acid receptor RXR-alpha (Homo sapiens), sequence (P19793 whole entry, looked up, the tested form may be a part): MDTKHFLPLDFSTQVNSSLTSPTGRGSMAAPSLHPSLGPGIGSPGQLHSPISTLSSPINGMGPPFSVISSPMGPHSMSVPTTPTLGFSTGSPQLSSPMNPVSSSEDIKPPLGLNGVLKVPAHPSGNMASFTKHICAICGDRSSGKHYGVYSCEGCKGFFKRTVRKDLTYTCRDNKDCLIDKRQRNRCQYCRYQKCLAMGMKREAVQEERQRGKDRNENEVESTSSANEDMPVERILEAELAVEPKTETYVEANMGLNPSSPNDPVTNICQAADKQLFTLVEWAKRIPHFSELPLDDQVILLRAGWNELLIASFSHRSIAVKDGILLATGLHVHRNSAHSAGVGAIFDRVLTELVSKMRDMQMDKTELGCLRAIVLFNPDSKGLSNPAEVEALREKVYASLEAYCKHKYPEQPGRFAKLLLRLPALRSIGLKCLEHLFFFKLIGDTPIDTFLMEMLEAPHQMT
Peroxisome proliferator-activated receptor gamma (Homo sapiens), sequence (P37231 whole entry, looked up, the tested form may be a part): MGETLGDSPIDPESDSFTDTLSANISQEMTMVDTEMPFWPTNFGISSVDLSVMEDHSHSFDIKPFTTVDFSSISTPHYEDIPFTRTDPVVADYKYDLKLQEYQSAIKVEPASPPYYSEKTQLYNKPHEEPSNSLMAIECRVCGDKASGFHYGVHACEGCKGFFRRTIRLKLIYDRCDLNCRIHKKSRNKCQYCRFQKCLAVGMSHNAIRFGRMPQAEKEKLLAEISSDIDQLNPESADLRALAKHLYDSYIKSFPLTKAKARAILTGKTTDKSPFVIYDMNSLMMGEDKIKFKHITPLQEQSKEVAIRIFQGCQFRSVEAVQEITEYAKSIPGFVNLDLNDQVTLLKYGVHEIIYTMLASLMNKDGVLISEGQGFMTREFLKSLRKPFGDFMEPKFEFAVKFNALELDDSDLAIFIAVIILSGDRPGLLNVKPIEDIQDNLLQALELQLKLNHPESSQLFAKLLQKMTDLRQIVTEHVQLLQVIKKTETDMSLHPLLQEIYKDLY

The AC50 is the concentration giving half of the maximal activity seen. Regarding `CCO[Si](CCCNC(N)=O)(OCC)OCC`, the molecule was classed as inactive in experiment [1], in experiment [2], in experiment [3], in [4], in experiment [5] and in experiment [6]. Also, the outcome in experiment [7], in experiment [8], in experiment [9] and in experiment [11] was inactive. Also, the AC50 in experiment [10] is 50 µM (active).

In the case of `Oc1ccccc1`, the molecule was called inactive in [1], in experiment [2], in [12], in experiment [3], in experiment [4] and in experiment [5]. In addition, the outcome in [13], in experiment [6], in [8], in [9], in experiment [10] and in experiment [11] was inactive.

Take `O=C(OCCCCCCOC(=O)c1ccccc1)c1ccccc1`: the molecule was called inactive in experiment [1], in experiment [2], in experiment [5], in experiment [13], in experiment [6] and in experiment [7]. For the same molecule, the outcome in [8], in experiment [9], in [10] and in experiment [11] was inactive.

In the case of `Cc1oc2c(NC(=O)c3c(Cl)cccc3Cl)cccc2c1C(C)(C)O`, the AC50 in experiment [1] is 13.5 µM (active); in experiment [2], 12.6 µM (active); in experiment [14], 3.01 µM (active); in experiment [17], 2.53 µM (active); in experiment [13], 31.2 µM (active); in experiment [8], 29.3 µM (active). The half-maximal activity concentration (AC50) is 37.2 µM (active) in experiment [9] and 8.74 µM (active) in experiment [10]. The molecule was called inactive in experiment [3], in experiment [4], in experiment [15], in [16], in experiment [18] and in experiment [5]. Further, the molecule was called inactive in experiment [19] and in [11].

As for `CCCCOC(=O)c1ccc(O)cc1`, the AC50 in [1] was 14.6 µM (active) and 16 µM (active); in experiment [18], 3.6 µM (active). Also, the molecule was called inactive in [2], in experiment [12], in experiment [3], in experiment [4], in experiment [14] and in experiment [20]. In addition, the call in experiment [15], in [16], in [17], in experiment [5], in experiment [13] and in [19] was inactive. The outcome in experiment [7], in experiment [8], in experiment [9], in experiment [10] and in experiment [11] was inactive.

On to `O=C(O)c1ccccc1-n1cc(C(=O)O)c(=O)c2cc(Nc3c(F)cc(F)cc3Cl)c(Cl)cc21`, for which the call in [1], in experiment [2], in experiment [12], in [3], in experiment [4] and in experiment [5] was inactive. The call in experiment [13], in [19], in [7], in [8], in [9] and in [11] was inactive. Also, the AC50 in experiment [10] was 20.5 µM (active).

For the molecule `CCCCCCCCCCCO`, the molecule was classed as inactive in experiment [1], in [2], in experiment [12], in experiment [3], in experiment [4] and in [5]. For the same molecule, the result in experiment [13], in [6], in experiment [8], in [9], in experiment [10] and in experiment [11] was inactive.

As for `Cc1ncc(CO)c(CO)c1O`, the outcome in experiment [1], in experiment [2], in experiment [12], in experiment [3], in [4] and in experiment [5] was inactive. The call in [13], in [6], in [7], in experiment [8], in [9] and in experiment [11] was inactive. The half-maximal activity concentration (AC50) in [10] was 65.3 µM (active).
